The values below come from PubChem BioAssay.

Calls of active or inactive are those of the source. Unless noted, no rule for the calls is given here.

Experiment [1] in a line: HepG2 liver cancer cell viability effects, profiling panel, resazurin fluorescence, 24 h, PK04 Diversity Set (AID 1172). The settings on record: higher = more signal.
Experiment [2] in a line: basal S. cerevisiae growth modulation, no modifier, primary screen, OD600, strain BY4716, 24 h, basal condition (AID 1173). The settings on record: OD600, 24 h; higher = more signal, called active from +8 up or from −8 down unless noted.
The nature of experiment [3]: MM1S myeloma cell viability, profiling panel, resazurin fluorescence, basal, 24 h, PK04 Diversity Set (AID 1174).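 Also: MM1S multiple myeloma cell line.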 As to conditions: higher = more signal, called active from +8 up or from −8 down unless noted. A general note: The colour change of resazurin is a common sign of viable cells or microbes.
For experiment [4], the target named is Dihydroorotate dehydrogenase (quinone), mitochondrial (Plasmodium falciparum (isolate 3D7)) (UniProt Q08210). The experiment is described as follows: PfDHODH enzyme inhibitors, primary screen, biochemical, C-terminal His tag, absorbance 600 nm (AID 1175).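 Also: recombinant parasite enzyme with a five histidine tag at its C terminus.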 The settings on record: DCIP absorbance 600 nm; higher = more signal, called active from +8 up or from −8 down unless noted.
Sequence of Dihydroorotate dehydrogenase (quinone), mitochondrial (Plasmodium falciparum (isolate 3D7)) (Q08210 whole entry, looked up): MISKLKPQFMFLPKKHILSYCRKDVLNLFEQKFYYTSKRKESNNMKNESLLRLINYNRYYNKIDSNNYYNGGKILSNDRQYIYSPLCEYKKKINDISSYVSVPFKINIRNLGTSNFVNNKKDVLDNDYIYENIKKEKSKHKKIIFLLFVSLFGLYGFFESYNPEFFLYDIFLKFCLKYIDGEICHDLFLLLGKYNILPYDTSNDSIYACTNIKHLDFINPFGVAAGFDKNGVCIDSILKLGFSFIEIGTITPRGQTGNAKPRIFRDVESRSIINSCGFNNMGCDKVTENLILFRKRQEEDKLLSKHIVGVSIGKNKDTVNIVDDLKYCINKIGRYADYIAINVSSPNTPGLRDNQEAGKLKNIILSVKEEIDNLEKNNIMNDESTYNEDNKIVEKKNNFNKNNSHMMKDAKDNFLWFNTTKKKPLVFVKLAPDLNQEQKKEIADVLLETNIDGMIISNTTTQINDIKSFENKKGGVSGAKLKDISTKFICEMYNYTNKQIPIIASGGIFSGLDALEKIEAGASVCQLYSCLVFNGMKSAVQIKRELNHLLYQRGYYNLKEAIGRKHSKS

A short description of experiment [5]: P. aeruginosa biofilm formation inhibitors, primary screen, strain PAO1, LB-PBS medium, absorbance 600 nm (AID 1176). As to conditions: P. aeruginosa PAO1 growth/biofilm, A600, 12 h; higher = more signal.
Experiment [6] can be described thus: S. cerevisiae RM11-1a growth modifiers, primary screen, strain RM11-1a, OD600, basal, 24 h (AID 1177).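 Also: cultures grown under basal conditions with no added stressor.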 As to conditions: OD600, 24 h; higher = more signal, called active from +8 up or from −8 down unless noted.
The nature of experiment [7]: E. coli acrAB mutant growth effects, primary screen, E. coli filamentation inducers, strain DRC39, OD650, 24 h (AID 1178).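 Also: growth measured as culture turbidity by optical density at 650 nm.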 As to conditions: higher = more signal, called active from +8 up or from −8 down unless noted.
Experiment [8] in a line: E. coli acrAB mutant growth effects, primary screen, E. coli filamentation inducers, strain DRC39, OD650, 48 h (AID 1179).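 Also: screen aims at cell division blockers that make cells filament.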 The settings on record: E. coli DRC39 delta-acrAB growth, higher = more signal, called active from +8 up or from −8 down unless noted.
A short description of experiment [9]: RPMI8226 myeloma cell viability, profiling panel, resazurin fluorescence, basal, 24 h, PK04 Diversity Set (AID 1180).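 Also: RPMI8826 multiple myeloma cell line at 5000 cells per well.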 As to conditions: higher = more signal; RPMI8226 viability, resazurin fluorescence, 24 h unless noted.
In experiment [10] the target is E3 ubiquitin-protein ligase XIAP (Homo sapiens) (UniProt P98170). The experiment is described as follows: XIAP binders, primary screen, biophysical, small-molecule microarray, fluorescence 635 nm (AID 1181).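 Also: score merges 667 nm emission and signal to noise over triplicate slides.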 The settings on record: small-molecule microarray binding, higher = more signal.
Sequence of E3 ubiquitin-protein ligase XIAP (Homo sapiens) (P98170 whole entry, looked up): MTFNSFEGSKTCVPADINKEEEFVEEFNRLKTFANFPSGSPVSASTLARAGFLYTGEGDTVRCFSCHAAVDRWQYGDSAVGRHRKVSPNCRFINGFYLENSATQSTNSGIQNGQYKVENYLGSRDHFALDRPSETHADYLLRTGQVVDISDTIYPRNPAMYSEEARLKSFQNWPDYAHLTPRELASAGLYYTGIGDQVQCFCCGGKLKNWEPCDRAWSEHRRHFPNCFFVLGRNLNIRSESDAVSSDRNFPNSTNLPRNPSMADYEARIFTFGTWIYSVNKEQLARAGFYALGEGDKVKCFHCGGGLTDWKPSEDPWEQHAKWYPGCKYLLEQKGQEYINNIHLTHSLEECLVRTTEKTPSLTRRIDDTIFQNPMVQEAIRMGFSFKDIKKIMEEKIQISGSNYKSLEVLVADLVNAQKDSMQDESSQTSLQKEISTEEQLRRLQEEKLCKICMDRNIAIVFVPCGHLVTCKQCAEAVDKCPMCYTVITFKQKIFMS
The test system of experiment [11] is XIP peptide (Xip251-270) binding. The experiment is described as follows: small-molecule binders of XIP peptide, primary screen, biochemical, small-molecule microarray, fluorescence 635/667 nm, 0.1 µg/mL protein (AID 1182). As to conditions: fluorescent protein binding, 635 nm; higher = more signal, called active from +8 up or from −8 down unless noted.
A further experiment has as its system XIP peptide (Xip251-270). The experiment is described as follows: small-molecule binders of XIP peptide, primary screen, biochemical, small-molecule microarray, fluorescence 635/667 nm, 0.5 µg/mL protein (AID 1183). As to conditions: small-molecule microarray binding, fluorescence 635 nm; higher = more signal.
Experiment [12] in a line: Plasmodium falciparum growth inhibition, primary screen, strain 3D7, DAPI fluorescence, 100 nL (AID 1184).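 Also: parasites grown inside human red blood cells in medium with human serum.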 As to conditions: P. falciparum 3D7 growth, 3 d, higher = more signal.
Experiment [13] has as its target Homeobox protein Hox-A13 (Mus musculus) (UniProt Q62424). The experiment can be described thus: inhibitors of HoxA13-DNA binding, primary screen, biochemical, fluorescence polarization, labeled oligonucleotide (AID 1185). The settings on record: 15 min; higher = more signal, called active from +8 up or from −8 down unless noted.
A short description of experiment [14]: inhibitors of hydroxyurea-induced Chk1 phosphorylation, primary screen, imaging, HeLa, phospho-Chk1 antibody, percent positive cells (AID 1186). As to conditions: hydroxyurea-induced phospho-Chk1 immunofluorescence imaging, higher = more signal.
Experiment [15] is described as follows: inhibitors of hydroxyurea-induced Chk1 phosphorylation, primary screen, imaging, HeLa, phospho-Chk1 nuclear intensity (AID 1187). As to conditions: hydroxyurea-induced phospho-Chk1 immunofluorescence imaging, higher = more signal.

Sequence of Homeobox protein Hox-A13 (Mus musculus) (Q62424 whole entry, looked up): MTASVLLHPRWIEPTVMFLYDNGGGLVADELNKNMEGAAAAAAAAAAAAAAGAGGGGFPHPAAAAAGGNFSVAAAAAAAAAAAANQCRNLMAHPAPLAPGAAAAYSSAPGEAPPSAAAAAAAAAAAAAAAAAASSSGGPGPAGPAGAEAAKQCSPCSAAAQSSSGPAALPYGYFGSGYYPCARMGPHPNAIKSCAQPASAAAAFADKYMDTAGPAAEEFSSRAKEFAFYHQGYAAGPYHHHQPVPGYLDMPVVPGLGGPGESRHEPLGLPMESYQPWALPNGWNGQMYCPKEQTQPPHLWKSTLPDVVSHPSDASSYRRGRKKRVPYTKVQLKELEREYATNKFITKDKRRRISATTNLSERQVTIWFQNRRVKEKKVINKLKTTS

For the molecule `COC(=O)[C@H]1[C@@H](O)[C@@]2(O)c3c(OC)cc(OC)cc3O[C@@]2(c2ccc(OC)cc2)[C@@H]1c1ccccc1`, the z-score in experiment [1] was -2.12; in experiment [2], -0.795 (inactive); in experiment [3], -3.65 (inactive); in experiment [5], 0.511 (inactive); in experiment [6], 0.452 (inactive); in [7] it was 0.945 (inactive). In addition, the z-score in experiment [8] was 0.669 (inactive); in [9], -4.1; in experiment [12], -1.26; in experiment [13], -0.0317 (inactive). Moreover, the composite z-score in [4] is -0.447 (inactive); in [10] it was -0.245; in experiment [11], -0.119 (inactive); with XIP peptide (Xip251-270), 0.914.

As for `CN1CCC(c2ccc(CO)cc2)=CC1C1CC1` (stereo unspecified), the z-score was -0.777 in experiment [1]; 0.574 (inactive) in [2]; -0.55 (inactive) in [3]; -0.247 (inactive) in experiment [5]; -0.123 (inactive) in experiment [6]; 0.501 (inactive) in experiment [7]. The z-score was 0.389 (inactive) in [8]; -0.869 in experiment [9]; -0.0622 in experiment [12]; -1.39 (inactive) in experiment [13]; 0.738 (inactive) in experiment [14]; 0.657 (inactive) in [15]. Further, the composite z-score in experiment [4] was -0.54 (inactive); in experiment [10], 0.284; in experiment [11], -0.809 (inactive); in the experiment with XIP peptide (Xip251-270), 0.005.

For the molecule `COC(=O)[C@H]1C(=O)c2ccccc2O[C@@](C(=O)OC)(c2ccccc2)[C@@H]1c1ccccc1`, the z-score is -0.515 in experiment [1]; -0.54 (inactive) in [2]; -0.0272 (inactive) in [3]; -0.233 (inactive) in experiment [5]; 0.174 (inactive) in experiment [6]; 0.27 (inactive) in experiment [7]. Moreover, the z-score was 0.419 (inactive) in experiment [8], 0.223 in experiment [9], -1.6 in experiment [12] and -0.6 (inactive) in [13]. For the same molecule, the composite z-score in experiment [4] is 0.0983 (inactive); in experiment [10] it was 0.182; in experiment [11], 0.107 (inactive); in the experiment on XIP peptide (Xip251-270), 0.191.

Turning to `OCc1ccc(C2=CC(c3cccs3)N(Cc3cccc(OC(F)(F)F)c3)CC2)cc1` (stereo unspecified), the z-score in experiment [1] was -0.0049; in experiment [2], -1.22 (inactive); in experiment [3], -0.126 (inactive); in experiment [5], -0.223 (inactive); in [6], -0.449 (inactive); in [7] it was 0.301 (inactive). Besides, the z-score in experiment [8] was -0.544 (inactive); in [9], 0.341; in [12], -3.09; in experiment [13], -1.91 (inactive); in experiment [14] it was -0.308 (inactive); in experiment [15] it was -0.44 (inactive). Besides, the composite z-score is -4.15 (inactive) in experiment [4], -0.192 in experiment [10], 0.209 (inactive) in experiment [11] and -0.0913 in the experiment on XIP peptide (Xip251-270).

For `COc1cc2c(cc1O)C(C)N(C)CC2` (stereo unspecified), the z-score in experiment [1] was -0.454; in experiment [2] it was -0.709 (inactive); in experiment [3], 0.412 (inactive); in experiment [5] it was -0.227 (inactive); in experiment [6], -0.448 (inactive); in [7] it was 0.516 (inactive). Moreover, the z-score in experiment [8] is -0.385 (inactive); in experiment [9] it was 0.566; in experiment [12] it was -0.563; in [13], -0.569 (inactive); in experiment [14] it was -0.0732 (inactive); in [15], 0.363 (inactive). Besides, the composite z-score in experiment [4] was -3.68 (inactive); in [10] it was -0.184; in experiment [11], -0.191 (inactive); in the experiment on XIP peptide (Xip251-270), 0.229.

For the molecule `CCOC(=O)[C@H]1CC=C2C(=O)Oc3ccc(Br)cc3[C@@H]21`, the z-score was 0.328 in [1]; -17 (active) in experiment [2]; -0.595 (inactive) in [3]; 0.477 (inactive) in [5]; -14 (active) in experiment [6]; -0.936 (inactive) in experiment [7]. For the same molecule, the z-score in experiment [8] is -0.568 (inactive); in experiment [9], -0.0544; in experiment [12], -0.5; in experiment [13], -6.05 (inactive); in experiment [14] it was 0.439 (inactive); in [15], 0.286 (inactive). Further, the composite z-score in [4] was -0.89 (inactive); in experiment [10], 0.355; in experiment [11], 0.874 (inactive); with XIP peptide (Xip251-270) it was 0.694.

As to `CCc1cc2c(nc1CC)CCN(CCC(C)=NOC)C2`, the z-score in experiment [1] is -0.64; in [2] it was -0.37 (inactive); in experiment [3], 0.0324 (inactive); in [5] it was 0.0738 (inactive); in experiment [6], 0.246 (inactive); in experiment [7], -0.983 (inactive). Further, the z-score in experiment [8] was -2.63 (inactive); in experiment [9], 0.0393; in experiment [12] it was -1.21; in experiment [13], -3.29 (inactive). Besides, the composite z-score in experiment [4] is 0.273 (inactive); in [10], -0.0773; in [11], 0.341 (inactive); with XIP peptide (Xip251-270), -0.0832.

Turning to `C[C@H]1O[C@H]2C3=C(C(=O)[C@@H]4O[C@@H]4[C@@H]3O)[C@@H]1[C@@H]1[C@@H](C)OC=C3[C@@H](O)[C@H]4O[C@H]4C(=O)[C@]312`, the z-score in [1] was -0.85; in experiment [2], -0.92 (inactive); in [3], -1.92 (inactive); in experiment [5] it was 0.629 (inactive); in experiment [6], -0.839 (inactive); in [7], 0.215 (inactive). Also, the z-score is -0.115 (inactive) in experiment [8], -0.416 in experiment [9], -1.58 in [12] and -0.276 (inactive) in experiment [13]. The composite z-score is -1.59 (inactive) in [4], -0.136 in experiment [10], -0.7 (inactive) in experiment [11] and 0.938 in the experiment on XIP peptide (Xip251-270).

As for `CCCC[C@@H]1C[C@H]1[C@@H](NP(=O)(c1ccccc1)c1ccccc1)c1ccc(Cl)cc1`, the z-score in [1] is 1.46; in experiment [2] it was -1.14 (inactive); in experiment [3], 0.105 (inactive); in experiment [5], 0.122 (inactive); in experiment [6], -0.357 (inactive); in experiment [7], -0.429 (inactive). For the same molecule, the z-score in experiment [8] was -0.363 (inactive); in [9], -0.0326; in experiment [12] it was 0.0345; in experiment [13], -2.17 (inactive); in experiment [14] it was 0.368 (inactive); in experiment [15], 0.316 (inactive). Also, the composite z-score was -0.717 (inactive) in [4], 0.0077 in experiment [10], 0.156 (inactive) in experiment [11] and -0.337 with XIP peptide (Xip251-270).
